This is a sample that favours compounds with a hit; in the whole collection about 0.51% have one here.
FMDV Renilla – antivirals against foot and mouth disease virus replicon. 120,000 tested, 0.32% active. AID 1745857. FMDV replicon cells, Renilla luciferase signal. Potency, µM (top dose mostly 57.5 µM), for inactives: at the top dose activity change, negative = inhibition, most hits filed as inhibitors; note: nearly all actives have a fitted effect of over 55% in size
FMDV antiviral – FMDV antiviral activity by firefly signal | FMDV antiviral cell assay, firefly luciferase signal | Potency, µM (highest dose often 57.5 µM), inactives show at the highest dose activity change, negative = inhibition, usual class: inhibitors | 120,000 tested, 0.23% active; note: nearly all actives have a fitted effect of over 60% in size
Numbers without * were called inactive; ? = inconclusive. Calls come from the whole dose curve. % is set by controls: 0 for no effect and ±100 for the full control effect; potency is the fitted concentration of half-maximal effect.

SMILES	FMDV Renilla	FMDV antiviral
Cc1nc2cc(NC(C)C(=O)Nc3ccc(C(C)C)cc3)ccc2o1 (stereo not given)	9%	31%
CCOc1ccc(-c2nnc(SCC(=O)Oc3ccccc3)o2)cc1	-4%	3.5µM*
COc1cc(C=O)ccc1O	2%	-1%
Cc1nc2sccn2c1-c1csc(Nc2cccc(Cl)c2C)n1	35µM*	?
COc1ccc(Cn2c(CCC(=O)Nc3ccc(C)cc3C)nc3cccnc32)cc1	-3%	-11%
O=C(CSC1=Nc2ccccc2C2=NC(c3ccccc3)C(=O)N12)Nc1cc(F)ccc1F (stereo not given)	96%	17%
COc1ccc(OC)c2[nH]c(C(=O)NCC(=O)Nc3ccc4c(c3)OCO4)cc12	-9%	8%
CCC(=O)Nc1ccc(C(=O)N/N=C(\C)C(C)(C)C)cc1	-7%	8%
Cc1ccccc1OCC(O)Cn1c(=N)n(CCN2CCCCC2)c2ccccc21 (stereo not given)	-4%	-7%
CCOC(=O)CCN(C(=O)CCc1c(C)c2ccc(OC)cc2oc1=O)C1CC1	19%	23%
CCOc1ccc(C(=O)Nc2ccc3oc(-c4ccncc4)nc3c2)cc1Br	6.3µM*	?
Oc1ccc(-c2nc3cc(C(F)(F)F)ccc3s2)cc1	4%	212%
COc1ccc(/C=C/C(=O)Nc2ccc3c(c2)Cc2ccccc2-3)cc1	26%	0%
CCOc1ccc(NC(=O)C(C)Oc2cc(C)cc(C)c2)c2cccnc12 (stereo not given)	-14%	-8%
O=C1CC(c2ccccc2O)Cc2nc(N3CCN(c4cccc(C(F)(F)F)c4)CC3)ncc21 (stereo not given)	4µM*	8.9µM*
O=C(Nc1ccc(OC(F)(F)F)cc1)c1cc2ccccn2n1	8.9µM*	20%
CCC(C)c1ccccc1NC(=O)c1ccc(SC)cc1OC (stereo not given)	13%	25%
Cc1ccc(/C=C(/C#N)C(=O)Nc2cccc3ncccc23)cc1	17%	2%
Cc1nn(Cc2ccc(F)cc2)c(C)c1NC(=O)c1cc(-c2cccs2)on1	?	35µM*
Cc1nc2cc(-c3cccc(F)c3)nn2c(C)c1CCC(=O)Nc1ccc(CN2CCCC2)cc1	-17%	?
CC(C)CCC(C)NC(=O)c1ccc(CN2CCCC2=O)cc1 (stereo not given)	4%	97%
Cc1cc(C(=O)N2CCN(c3cccc(C(F)(F)F)c3)CC2)cs1	-3%	-3%
Cc1ccccc1C(C)NC(=O)c1cc2ccccc2oc1=O (stereo not given)	3%	89%
CCOC(=O)c1ccc(NCc2ccnc(N3CCOCC3)c2)nc1	28µM*	?

Source: PubChem
